According to PubChem BioAssay (NCATS):
Results filed as inconclusive are left out. Entries that show only a call come without a potency. Calls of active or inactive are those of the source. The call rests on the fitted dose curve; in most records, active means well fitted inhibition curve with a large enough effect in the repeat runs; inconclusive means weak or mixed curves; inactive means flat fitted curve, though single readings scatter.
Potency means the concentration at half of the fitted maximal effect.

What follows are compounds tested against Cytochrome P450 2D6 (Homo sapiens) (UniProt P10635) (assay: Cytochrome P450 family 2 subfamily D member 6 (CYP2D6) small molecule antagonists: luciferase biochemical (cell-free) qHTS assay (AID 1645840; further: nearly all actives have a fitted effect of over 55% in size)). Details: P450-Glo CYP2D6 enzyme, luciferin luminescence, 1 h; series mostly up to 57.4 µM.
Chain of Cytochrome P450 2D6 (Homo sapiens) (P10635 whole entry, looked up): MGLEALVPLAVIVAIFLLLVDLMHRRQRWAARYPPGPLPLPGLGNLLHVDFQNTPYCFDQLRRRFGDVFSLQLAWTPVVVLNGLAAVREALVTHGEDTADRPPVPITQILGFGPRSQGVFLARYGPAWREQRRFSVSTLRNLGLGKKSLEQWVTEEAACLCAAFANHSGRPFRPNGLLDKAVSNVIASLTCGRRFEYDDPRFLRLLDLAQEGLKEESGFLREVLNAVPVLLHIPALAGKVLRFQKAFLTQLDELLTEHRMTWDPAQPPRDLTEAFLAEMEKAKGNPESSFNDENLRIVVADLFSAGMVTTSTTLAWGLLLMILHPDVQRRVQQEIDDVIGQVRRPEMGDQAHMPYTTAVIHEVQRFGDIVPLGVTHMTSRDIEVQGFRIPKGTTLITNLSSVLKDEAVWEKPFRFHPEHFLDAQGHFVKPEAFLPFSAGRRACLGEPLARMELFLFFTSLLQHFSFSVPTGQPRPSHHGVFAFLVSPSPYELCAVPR
How it was run: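 P450-Glo CYP2D6 system: proluciferin substrate converted by enzyme to luciferin, read by luminescence proportional to activity. Enzyme-substrate mix with compound 10 min at room temperature, then NADPH regeneration 1 h before detection reagent.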
`COc1ccc(-c2nc3n(n2)C(c2ccc(OC)c(OC)c2)C(C(=O)Nc2cccnc2)=C(C)N3)cc1` (centres undefined) was tested, and the Potency was “inactive”.
`Cc1nn(CC(=O)NCCc2ccccc2)c(=O)c2c1sc1ccccc12` was tested, and the Potency was 12 µM (active).
With `CC1(C#N)CCN(c2c(C(=O)N3CCC(C(=O)C4CC4)CC3)cnc3ccc(F)cc23)CC1` the Potency was 10.7 µM (active).
With `CCOC(=O)N1CCc2c(sc3c2c(=O)n(Cc2ccccc2)c(=O)n3CC(=O)Nc2ccc(F)cc2)C1` the Potency was 1.51 µM (active).
With `Cn1c(=O)c2c(nc(CN3CCN(C(=O)C4CC4)CC3)n2Cc2cccc(F)c2)n(C)c1=O` the Potency was “inactive”.
`CC1(C#N)CCN(c2c(C(=O)N3CCN(S(C)(=O)=O)CC3)cnc3cc(F)c(F)cc23)CC1` was tested, and the Potency was “inactive”.
`CCOc1ccc(-c2nonc2NC(=O)c2oc3c(C)c(C)ccc3c2C)cc1OCC` was tested, and the Potency was “inactive”.
For `Cc1ccc(Cn2c(SCC(=O)NCc3ccccc3)nc3ccsc3c2=O)cc1`, the Potency was 6.01 µM (active).
In the case of `COc1ccc(-n2nc3c(N4CCCC(C(=O)NCc5cccc(F)c5)C4)nnc(C)c3c2C)cc1` (centres undefined), the Potency is reported as 1.69 µM (active).
`CCc1ccc(OCCn2c(C3CC(=O)N(Cc4ccc(F)cc4)C3)nc3ccccc32)cc1` (centres undefined) was tested, and the Potency was 3.01 µM (active).
In the case of `COc1ccc(C(=O)Nc2ccc3oc(-c4ccc(OC)cc4)nc3c2)cc1`, the Potency is reported as “inactive”.
In the case of `Cc1nc2c3ccccc3nc(NNC(=O)CCC(=O)N3CCN(c4ccccc4)CC3)n2n1`, the Potency is reported as “inactive”.
For `COc1ccc(NC(=O)CSc2nc(-c3cccs3)cc(C(F)(F)F)n2)cc1OC`, the Potency was “inactive”.
`Cc1onc(-c2ccccc2Cl)c1C(=O)Cl` was tested, and the Potency was “inactive”.
In the case of `CC(C)OCc1cc(CN2CCN(c3ccccc3)CC2)c(O)c2ncccc12`, the Potency is reported as “inactive”.
In the case of `Cc1onc(-c2c(F)cccc2Cl)c1C(=O)Cl`, the Potency is reported as “inactive”.
With `C[S+](=O)([O-])Nc1ccc(-c2ccc3nc(-c4cccc(OC(F)(F)F)c4)[nH]c3c2)cc1` the Potency was “inactive”.
With `COc1ccc(Br)c2c1-c1nc(NC(=O)c3cccc(C)c3)sc1C2` the Potency was “inactive”.
For `CCCCC[C@H](O)CC[C@@H]1[C@H]2Cc3cccc(OCC(=O)O)c3C[C@H]2C[C@H]1O`, the Potency was “inactive”.
For `CCOC(=O)C1=C(O)c2ccccc2S(=O)(=O)N1C`, the Potency was “inactive”.
`Cc1cccn2c(=O)c(/C=C(\C#N)c3nc4ccccc4s3)c(Oc3ccc(F)cc3)nc12` was tested, and the Potency was “inactive”.
With `CC12CCC3(C)C(=CC(=O)[C@@H]4C5(C)CC[C@H](O[C@H]6O[C@H](C(=O)O)C(O)C(O)[C@H]6O[C@@H]6O[C@H](C(=O)O)C(O)C(O)C6O)C(C)(C)[C@@H]5CCC43C)[C@@H]1C[C@@](C)(C(=O)O)CC2` (some centres undefined) the Potency was “inactive”.
For `CNS(=O)(=O)c1ccc(Cc2c(-c3cccc(-c4ccccc4)c3)[nH]n(-c3nc(C(=O)O)cs3)c2=O)cc1`, the Potency was 26.8 µM (active).
For `Cc1[nH]n2c(=O)cc(-c3ccccc3Cl)nc2c1-c1ccccc1`, the Potency was 16.9 µM (active).
With `COc1ccc(CCNc2nc(SCc3ccccc3F)nc3ccccc23)cc1OC` the Potency was 0.151 µM (active).
`Cc1ccccc1CNC(=O)CCCn1c(=O)c2cccn2c2cccnc21` was tested, and the Potency was 8.49 µM (active).
`CCOC(=O)c1csc(-n2nc(-c3ccc(F)c(F)c3)c(Cc3ccc(S(N)(=O)=O)cc3)c2N)n1` was tested, and the Potency was “inactive”.
With `OCCOCCOCCOCCOCCN1CCN(C(c2ccc(Cl)cc2)c2ccc(Cl)cc2)CC1` the Potency was 8.49 µM (active).
In the case of `Cc1[nH]n2c(=O)cc(-c3ccc(Cl)cc3)nc2c1-c1ccccc1`, the Potency is reported as “inactive”.
For `CC1CCCCC1N(Cc1ccccc1)[S+](=O)([O-])c1ccc([S+](=O)([O-])N(C)C)cc1` (centres undefined), the Potency was “inactive”.
For `CN1N=C(N)c2cn([C@@H]3O[C@H](COP(=O)(O)O)[C@@H](O)[C@H]3O)c3ncnc1c23`, the Potency was “inactive”.
For `O=C(O)c1ccc(Cc2c(-c3cccc(-c4ccccc4)c3)[nH]n(-c3nc(C(=O)O)cs3)c2=O)cc1`, the Potency was 9.52 µM (active).
For `Cn1c(=O)c2c(nc(CN3CCN(C(=O)C4CC4)CC3)n2Cc2ccccc2Cl)n(C)c1=O`, the Potency was “inactive”.
With `CN[C@H](CC(C)C)C(=O)N[C@H]1C(=O)N[C@@H](CC(N)=O)C(=O)N[C@H]2C(=O)N[C@H]3C(=O)N[C@H](C(=O)N[C@H](C(=O)O)c4cc(O)cc(O)c4-c4cc3ccc4O)[C@H](O)c3ccc(c(Cl)c3)Oc3cc2cc(c3O[C@@H]2OC(CO)[C@@H](O)[C@H](O)[C@@H]2O[C@H]2C[C@](C)(N)[C@H](O)[C@H](C)O2)Oc2ccc(cc2Cl)[C@H]1O` (some centres undefined) the Potency was “inactive”.
For `COc1ccc(NC(=O)c2nc(SCc3ccc(F)cc3)ncc2Cl)cc1`, the Potency was “inactive”.
`CCCCCCCCCCCCCCCC(=O)OC[C@H](O)[C@H]1OC(=O)C(=O)C1O` (some centres undefined) was tested, and the Potency was “inactive”.
In the case of `COc1ccc(-c2nc(SCC(=O)Nc3ccc4c(c3)OCO4)c(-c3ccccc3)[nH]2)cc1`, the Potency is reported as 6.01 µM (active).
With `Cc1nc2c3ccccc3nc(NNC(=O)CCC(=O)N3CCN(c4ccccc4F)CC3)n2n1` the Potency was “inactive”.
`CCOC(=O)N1CCc2c(sc3c2c(=O)n(Cc2ccccc2)c(=O)n3CC(=O)Nc2cccc(C)c2)C1` was tested, and the Potency was 1.51 µM (active).
